The text below walks through data of PubChem BioAssay AID1209 (Sanford-Burnham Center for Chemical Genomics, 2008).

Where “and” joins values, the source holds several entries; their conditions need not be identical. Equal values may be shown once. Hit rate of the full screen: of about 190,000 compounds, about 810 (0.43%) were called active. The sample as a whole holds a higher share of actives than the screen did. Values without a mark were called inactive. No stated cut-off is given here; in the data, active means inhibition above about 50%; inactive means the rest.

What is called inhibition is the drop in the measured response relative to a control, in per cent.

For the assay, the target named is Mannose-6-phosphate isomerase (Homo sapiens) (UniProt P34949). Nature of the assay: MPI enzyme activity inhibition – biochemical, fluorescence intensity, coupled assay, primary screen (AID 1209).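 Further: plate controls were DMSO vehicle for no effect and wells lacking substrate for full effect.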 The note with it: purified PMI enzyme, at 20 µM, hits give high values.
Mannose-6-phosphate isomerase (Homo sapiens), sequence (P34949 whole entry, looked up): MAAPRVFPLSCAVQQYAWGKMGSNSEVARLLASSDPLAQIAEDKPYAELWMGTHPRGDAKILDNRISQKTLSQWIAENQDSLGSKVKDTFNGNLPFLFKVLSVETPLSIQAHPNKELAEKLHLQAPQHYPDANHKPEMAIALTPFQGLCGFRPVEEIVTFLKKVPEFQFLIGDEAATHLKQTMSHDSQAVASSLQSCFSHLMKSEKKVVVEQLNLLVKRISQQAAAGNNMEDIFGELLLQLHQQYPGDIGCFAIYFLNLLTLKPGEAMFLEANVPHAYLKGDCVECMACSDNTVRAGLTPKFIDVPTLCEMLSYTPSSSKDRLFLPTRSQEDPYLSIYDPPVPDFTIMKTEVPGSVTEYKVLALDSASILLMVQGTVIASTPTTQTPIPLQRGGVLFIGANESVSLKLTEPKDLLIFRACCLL
Consider `Cc1ccc(-c2nc(N)sc2-c2ccc(C)cc2)cc1`, for which the inhibition is 13.3%. In the case of `CCOC(=O)CSc1nc2ccc(S(=O)(=O)N3CCOCC3)cc2[nH]1` it was -11.2%; in that of `CCc1c(C)sc(NC(=O)Cn2nc(C)c([N+](=O)[O-])c2C)c1C(N)=O`, 53.3% (active). On to `Cn1nnnc1SCc1ccc(C(=O)Nc2ccccc2F)cc1`, for which the inhibition was 9%. `COc1cc(O)c2c(c1)OC(c1ccc(O)cc1)CC2=O` (stereo not given): the inhibition was -1.3%.

As for `COc1ccc(Cl)cc1Nc1ncnc2sc(C)c(S(=O)(=O)N3CCC(C)CC3)c12`, the inhibition is 5.4%. Take `N#CCc1c(C#N)c(N)nc(N2CCCC(O)C2)c1C#N` (stereo not given): the inhibition is 10%. In the case of `COc1cc(OC)cc(C(=O)NC(=S)Nc2cccnc2)c1` it was 13.1%; in that of `O=c1[nH]c2cc3c(cc2cc1CN(Cc1cccnc1)C(=S)NCc1ccco1)OCCO3`, 59.7% (active). As for `Cc1ccc(S(=O)(=O)/N=C2/C=C(Sc3ncn[nH]3)C(=O)c3ccccc32)cc1`, the inhibition was 101% (active).

For the molecule `C=CCn1c(SCC(=O)N2N=C(c3ccco3)CC2c2ccco2)nnc1-c1ccncc1` (stereo not given), the inhibition is 57.4% (active).

For `O=C(O[C@@H]1OC2COC(=O)c3cc(O)c(O)c(O)c3-c3c(cc(O)c(O)c3O)C(=O)O[C@@H]([C@H]1O)[C@@H]2O)c1cc(O)c(O)c(O)c1`, the inhibition was 49.1%. In the case of `O=c1[nH]c(-c2ccc(F)cc2)nc2c1sc(=S)n2-c1ccccc1` it was -0.9%. Regarding `CCOC(=O)/C(C(=O)Nc1ccc(Br)cc1)=C1/NC(C)(C)Cc2ccccc21`, the inhibition was 3.3%.

`CCOC(=O)Cn1nc(C)n(-c2ccc(C(C)(C)C)cc2)c1=O`: the inhibition was 12.5%. Regarding `Clc1ccc(OCc2nnc(-c3ccccc3Br)o2)c(Cl)c1`, the inhibition is -0.9%. Under `Cc1ccc(NS(=O)(=O)c2cc(NC(=O)c3ccc4c(c3)NC(=O)CS4)ccc2C)c(C)c1` stands 41.1%. In the case of `COc1ccc(CNC(=O)C(c2cccs2)N(C(=O)c2csnn2)C2CC2)cc1` (stereo not given) it was 93% (active). For the molecule `COc1cccc(CNc2ccc(F)c(Cl)c2)c1OC`, the inhibition was -0.3%. Under `C=CCNC(=O)c1cc(C(=O)C(C)c2ncc(C(F)(F)F)cc2Cl)c[nH]1` (stereo not given) stands 0.9%; under `S=C(Nc1ccccc1)Nn1cnnc1`, 48.4%. Take `CC(C)(C(=O)O)n1cncn1`: the inhibition was -17.9%.

In the case of `CCOC(=O)N1CCN(CC(=O)Nc2cc(OCC)ccc2OCC)CC1`, the inhibition is 7%.

For `CCNc1nc(NCC)nc(N/N=C/c2ccc(N(C)C)cc2)n1`, the inhibition is -12.9%. In the case of `COc1ccc2ccccc2c1/C=N/NC(=O)c1sc(N)c(C#N)c1C` it was 12.9%. In the case of `CC1(C)CNc2cc([N+](=O)[O-])ccc2S1` it was 1.5%; in that of `O=C1Nc2ccc([N+](=O)[O-])cc2C1=Nc1cccc(CO)c1`, 56.8% (active). In the case of `CN1CCN(Cc2cc(Cl)c3cccnc3c2OC(=O)c2cccs2)CC1` it was 15.8%; in that of `CCCC(=O)c1cc2c(cc1NC(=O)c1cccs1)OCCO2`, 6.8%.

Take `Cc1ccc(C)c(C(=O)NC2CC(C)(C)NC(C)(C)C2)c1`: the inhibition is 2.7%. In the case of `CCOc1ccc(CNC(=O)CCCOc2cc(=O)n(C)c3ccccc23)cc1` it was -6.3%. Under `O=[N+]([O-])c1cccnc1NCc1cccs1` stands -2.4%; under `COc1ccc(CN2C(=O)NC3(CCOc4ccccc43)C2=O)cc1F` (stereo not given), 7.7%. In the case of `Cc1c(OCC(F)(F)F)ccnc1CS(=O)c1nc2ccccc2[nH]1` (stereo not given) it was 30.6% and 46.2%; in that of `COc1cc2c(C#N)c(N3CCCCC3)nc(N)c2c(N)n1`, 66.7% (active). Regarding `c1ccc(-c2nnc3sc(CN4CCC5(CC4)OCCO5)cn23)cc1`, the inhibition is 10.9%. As for `CCOC(=O)c1c(N)sc(C(=O)OC)c1C`, the inhibition was -6.6%.

For `O=C(COc1cccc2cccnc12)Nc1ccccc1`, the inhibition is -7.8%. Under `O=c1[nH]c2ccccc2n2c(-c3ccccc3)nnc12` stands 84.7% (active); under `C/C(=N\NC(=O)CSCc1ccc(Cl)cc1)c1ccc(NC(=O)c2ccccc2)cc1`, -2.3%; under `CC(=O)c1ccc2c3c(cccc13)C(=O)N(c1c(C)nn(C)c1C)C2=O`, 74.2% (active).

In the case of `CCOC(=O)C1=C(C)Nc2ccccc2N=C1NC(=O)Cc1ccc(Br)cc1`, the inhibition was 18.8%.

As for `Cc1nn(Cc2ccc(F)cc2)c(C)c1NC(=O)c1cc2ncc(Br)cn2n1`, the inhibition was 6.4%.

With `Cc1sc2nc(CSc3ccccc3)nc(N3CCC(C(N)=O)CC3)c2c1C`, the inhibition was 13.3%. In the case of `COc1ccc2c(c1O)-c1ccccc1CCN(C)C2` it was -0.5%. With `On1nnc2ccc3ccccc3c21`, the inhibition is -9.6%.

In the case of `COC(=O)[C@@H](NC(=O)N(C1CCCCC1)C1CCCCC1)C(C)C`, the inhibition is -2.2%.

As for `Oc1c(CN2CCCCC2)cc(Br)c2cccnc12`, the inhibition was 51.6% (active).

For `Cc1nc([N+](=O)[O-])nn1C12CC3CC(CC(Br)(C3)C1)C2`, the inhibition was 75% (active).

Take `O=c1cc(-c2ccc(O)c(O)c2)oc2cc(O)c(C3OC(CO)C(O)C(O)C3O)c(O)c12` (stereo not given): the inhibition was 45.4%. Under `CC[n+]1c(C)sc2cc(OC)ccc21` stands 73.9% (active); under `S=C(c1ccc(-c2ccc(Cl)cc2)o1)N1CCCCC1`, 9.1%; under `Cc1ccc(NCC(=O)c2ccc([N+](=O)[O-])cc2)cc1`, -45.3%. Under `O=C(CC(SCCO)c1ccc(F)cc1)c1ccco1` (stereo not given) stands 4.8%; under `COc1ccc(-n2c(=S)[nH]c3sc4c(c3c2=O)CCc2ccccc2-4)cc1`, 57.8% (active); under `O=C(NCc1ccco1)c1ccccc1-c1ccc(C(F)(F)F)cc1`, 4.9%. In the case of `O=C(CN1CCN(Cc2ccccc2)CC1)c1ccccc1`, the inhibition was 2%.

Turning to `CCN1CCN(C(c2cccs2)C(C)NC(=O)CC(C)C)CC1` (stereo not given), the inhibition is 0.5%. In the case of `CCOC(=O)c1cc(-c2ccccc2)sc1NC(=O)c1cc(OC)c(OC)c(OC)c1` it was 13%; in that of `CCOC(=O)NC(=O)CSc1ccccn1`, 2.1%.
